The values below come from PubChem BioAssay (Tox21).

Experiment [1] is described as follows: qHTS assay to identify aromatase inhibitors - cell viability counter screen (AID 743084).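 Further: cells stimulated with testosterone during compound exposure; nearly all actives have a fitted effect of over 55% in size.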 In general terms: In qHTS, concentration-response curves come from the screen itself.
Experiment [2] can be described thus: qHTS assay to identify small molecule that activate the aryl hydrocarbon receptor (AhR) signaling pathway - cell viability counter screen (AID 743086).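 Further: HepG2 liver cells carrying the AhR DRE luciferase reporter; series mostly up to about 70 µM; nearly all actives have a fitted effect of over 45% in size.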 Put shortly:
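Cytotoxicity counter screen: CellTiter-Fluor signal (30 min, 37 C) in 4000 HepG2 cells/well carrying the DRE-luciferase reporter, following 24 h compound exposure at 37 C.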

The target in experiment [3] is Peroxisome proliferator-activated receptor gamma (Homo sapiens) (UniProt P37231). Nature of the experiment: qHTS assay to identify small molecule antagonists of the peroxisome proliferator-activated receptor gamma (PPARg) signaling pathway (AID 743191; calls by dose curve; further: nearly all actives have a fitted effect of over 30% in size; further: potency means the concentration at half of the fitted maximal effect). Put shortly:
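Beta-lactamase reporter under UAS control in HEK293H PPARg-bla cells; compound treatment 17 h at 37C. Read-out: fluorescence intensity after 1 h room-temperature incubation with LiveBLAzer B/G FRET substrate.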

Experiment [4] is described as follows: qHTS assay to identify small molecule antagonists of the peroxisome proliferator-activated receptor gamma (PPARg) signaling pathway - cell viability counter screen (AID 743194). Further: nearly all actives have a fitted effect of over 55% in size. The settings on record: Potency: co-treated with 50 nM rosiglitazone. Put shortly: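 Viability was measured as CellTiter-Glo luminescence in GeneBLAzer PPARg UAS-bla HEK293H cells. These cells had been exposed 17 h at 37 C to compounds together with rosiglitazone at 50 nM final, with the beta-lactamase readout taken in the same wells.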

Experiment [5] in a line: qHTS assay for small molecule agonists of the antioxidant response element (ARE) signaling pathway - cell viability counter screen (AID 743203; calls by dose curve; further: nearly all actives have a fitted effect of over 55% in size). Put shortly:
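Cytotoxicity was tested in parallel with the ARE reporter screen. ARE-bla HepG2 cells were exposed to compounds for 16 hrs, and viability was taken from CellTiter-Glo luminescence.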

Experiment [6] in a line: qHTS assay for small molecule activators of the heat shock response signaling pathway - cell viability counter screen (AID 743209). Further: nearly all actives have a fitted effect of over 50% in size. Put shortly:
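Cytotoxicity counter screen run in parallel with the HSE beta-lactamase reporter, using the same wells. HeLa HSE-bla cells received compound for 5 h at 37 C; ATP-based CellTiter-Glo luminescence was measured after 30 min at room temperature.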

Experiment [7] can be described thus: qHTS assay for small molecule activators of the heat shock response signaling pathway (AID 743210; active means well fitted activation curve with a large enough effect in the signal ratio in the repeat runs, with a control signal flat, not every such curve was filed as active; the % refers to the signal ratio; further: series mostly up to about 63 µM). The gist of the method: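 Compound exposure lasted 5 h at 37 C in HeLa cells carrying a heat-shock-element-driven beta-lactamase reporter. Read-out: fluorescence intensity after 2.5 h room-temperature loading with LiveBLAzer B/G FRET substrate.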
Experiment [8] is described as follows: qHTS assay to identify small molecule agonists of the peroxisome proliferator-activated receptor delta (PPARd) signaling pathway - cell viability counter screen (AID 743211). Further: nearly all actives have a fitted effect of over 55% in size. The gist of the method:
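Counter screen for cytotoxicity run in parallel with the PPARd reporter screen. Beta-lactamase reporter HEK293H cells exposed to compounds 17 h; ATP-based CellTiter-Glo luminescence quantified viability.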

Experiment [9] deals with Peroxisome proliferator-activated receptor delta (Homo sapiens) (UniProt Q03181). Kind of experiment: qHTS assay to identify small molecule agonists of the peroxisome proliferator-activated receptor delta (PPARd) signaling pathway (AID 743212; calls by dose curve). Put shortly: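 Beta-lactamase reporter readout: a ratiometric FRET signal from the LiveBLAzer substrate after 2 h at room temperature. Compound exposure at 37 °C in PPARδ-bla HEK293H cells driven by an upstream activator sequence.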
Sequence of Peroxisome proliferator-activated receptor delta (Homo sapiens) (Q03181 whole entry, looked up): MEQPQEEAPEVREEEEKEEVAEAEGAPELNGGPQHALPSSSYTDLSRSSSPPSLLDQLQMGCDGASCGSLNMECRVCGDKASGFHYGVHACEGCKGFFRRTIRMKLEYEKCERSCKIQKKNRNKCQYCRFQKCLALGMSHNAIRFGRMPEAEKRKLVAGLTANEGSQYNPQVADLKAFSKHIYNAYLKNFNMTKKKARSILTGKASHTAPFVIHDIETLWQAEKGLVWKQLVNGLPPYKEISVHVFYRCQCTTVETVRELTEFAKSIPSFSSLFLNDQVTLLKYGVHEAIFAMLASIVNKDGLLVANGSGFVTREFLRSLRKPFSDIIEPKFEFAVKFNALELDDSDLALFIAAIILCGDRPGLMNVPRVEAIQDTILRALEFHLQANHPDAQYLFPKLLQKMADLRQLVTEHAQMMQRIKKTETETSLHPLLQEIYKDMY

A short description of experiment [10]: qHTS assay to identify small molecule antagonists of the peroxisome proliferator-activated receptor delta (PPARd) signaling pathway - cell viability counter screen (AID 743213). Further: nearly all actives have a fitted effect of over 50% in size. Put shortly: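 CellTiter-Glo was added to PPARd-bla HEK293H wells following 17 h compound treatment in the presence of 300 nM L165041. Luminescence was recorded after 30 min at room temperature.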

A short description of experiment [11]: qHTS assay to identify small molecule agonists of the farnesoid-X-receptor (FXR) signaling pathway - cell viability counter screen (AID 743218). Further: nearly all actives have a fitted effect of over 45% in size. The gist of the method:
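Cells were seeded, left 5 h at 37 C and 5% CO2, then dosed with compound in DMSO for 16 h. After the beta-lactamase FRET read, CellTiter-Glo was added and luminescence measured 30 min later.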

A short description of experiment [12]: qHTS assay to identify small molecule antagonists of the farnesoid-X-receptor (FXR) signaling pathway - cell viability counter screen (AID 743221; active means well fitted cell-killing curve with a large enough effect in the repeat runs, not every such curve was filed as active; further: nearly all actives have a fitted effect of over 50% in size). The gist of the method: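 Multiplexed counter screen: viability of FXR-bla HEK 293T cells under agonist stimulation by chenodeoxycholic acid (50 uM, final) and test compound for 16 h at 37 C, measured by CellTiter-Glo luminescence in the reporter wells.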

In experiment [13] the target is Bile acid receptor (Homo sapiens) (UniProt Q96RI1). Kind of experiment: qHTS assay to identify small molecule agonists of the farnesoid-X-receptor (FXR) signaling pathway (AID 743220; active means well fitted activation curve with a large enough effect in the signal ratio in the repeat runs, not every such curve was filed as active; the % refers to the signal ratio). The gist of the method: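 FXR-UAS-bla HEK 293T cells carrying a UAS-driven beta-lactamase reporter were plated for 5 h at 37C/5% CO2, then exposed to DMSO-dissolved Tox21 10K compounds for 16 h at 37C. A LiveBLAzer B/G FRET substrate was loaded for 2 h at room temperature before fluorescence reading.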
Sequence of Bile acid receptor (Homo sapiens) (Q96RI1 whole entry, looked up): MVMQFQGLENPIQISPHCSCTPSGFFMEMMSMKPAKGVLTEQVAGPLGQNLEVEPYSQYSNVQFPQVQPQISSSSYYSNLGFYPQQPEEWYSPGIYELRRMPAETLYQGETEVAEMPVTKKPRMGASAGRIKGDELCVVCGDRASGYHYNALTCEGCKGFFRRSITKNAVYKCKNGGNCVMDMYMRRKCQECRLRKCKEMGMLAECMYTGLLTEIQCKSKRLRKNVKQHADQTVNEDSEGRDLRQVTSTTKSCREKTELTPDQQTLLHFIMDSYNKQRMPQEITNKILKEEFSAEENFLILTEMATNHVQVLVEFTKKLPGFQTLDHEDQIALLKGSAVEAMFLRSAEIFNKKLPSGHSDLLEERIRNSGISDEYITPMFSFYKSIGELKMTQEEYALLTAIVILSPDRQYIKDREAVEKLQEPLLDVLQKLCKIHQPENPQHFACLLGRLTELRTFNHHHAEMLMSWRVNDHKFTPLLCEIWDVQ

For experiment [14], the target named is Peroxisome proliferator-activated receptor delta (Homo sapiens) (UniProt Q03181). Nature of the experiment: qHTS assay to identify small molecule antagonists of the peroxisome proliferator-activated receptor delta (PPARd) signaling pathway (AID 743215; active means well fitted inhibition curve with a large enough effect in the signal ratio in the repeat runs, not every such curve was filed as active; the % refers to the signal ratio;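 further: cells stimulated with agonist L165041 at 300 nM final during compound exposure; series mostly up to about 62 µM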). Put shortly: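 Cells: HEK293H with a UAS-driven beta-lactamase reporter responsive to PPARd. Compounds were co-added with L165041 (300 nM, final) and incubated 17 h at 37 C before a 2 h room-temperature FRET substrate step and fluorescence reading.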

Experiment [15] concerns the target Bile acid receptor (Homo sapiens) (UniProt Q96RI1). Kind of experiment: qHTS assay to identify small molecule antagonists of the farnesoid-X-receptor (FXR) signaling pathway (AID 743217; active means well fitted inhibition curve with a large enough effect in the signal ratio in the repeat runs, not every such curve was filed as active; the % refers to the signal ratio). Put shortly:
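Cells carrying a UAS-driven beta-lactamase reporter (GeneBLAzer FXR-UAS-bla HEK 293T) were plated and rested 5 h at 37 °C. Compounds in DMSO were added alongside chenodeoxycholic acid agonist at 50 uM final and left 16 h at 37 °C before FRET substrate readout.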

Experiment [16] deals with Vitamin D3 receptor (Homo sapiens) (UniProt P11473). Kind of experiment: qHTS assay to identify small molecule agonists of the vitamin D receptor (VDR) signaling pathway (AID 743222; calls by dose curve). The gist of the method:
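Cells carrying a VDR-driven beta-lactamase reporter are seeded at 2,000 per well and rested 4 h. Compounds in DMSO are added for 16 h at 37C, and FRET substrate fluorescence is measured after 2 h at room temperature.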

Experiment [17] in a line: qHTS assay for small molecule agonists of the antioxidant response element (ARE) signaling pathway (AID 743202; active means well fitted activation curve with a large enough effect in the signal ratio in the repeat runs, not every such curve was filed as active; the % refers to the signal ratio). The gist of the method:
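After 16 hours of compound treatment at 37 C, HepG2 cells with a stably integrated ARE-driven beta-lactamase reporter were loaded 2 hours at room temperature with LiveBLAzer B/G FRET substrate and fluorescence intensity measured.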

Experiment [18] deals with Vitamin D3 receptor (Homo sapiens) (UniProt P11473). Nature of the experiment: qHTS assay to identify small molecule antagonists of the vitamin D receptor (VDR) signaling pathway (AID 743223; active means well fitted inhibition curve with a large enough effect in the signal ratio in the repeat runs, not every such curve was filed as active; the % refers to the signal ratio). The gist of the method:
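Cells carrying a VDR-driven beta-lactamase reporter (VDR-bla) were co-treated with compound and 3 nM final 1alpha,25-dihydroxyvitamin D3 for 16 h at 37C; reporter activity was measured as FRET substrate fluorescence after 2 h at room temperature.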

In experiment [19] the target is Peroxisome proliferator-activated receptor gamma (Homo sapiens) (UniProt P37231). Nature of the experiment: qHTS assay to identify small molecule agonists of the peroxisome proliferator-activated receptor gamma (PPARg) signaling pathway (AID 743094; active means well fitted activation curve with a large enough effect in the signal ratio in the repeat runs, not every such curve was filed as active; the % refers to the signal ratio). Put shortly:
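Cells from the PPARg UAS-bla HEK293H line are plated and incubated 5 h at 37C. Compounds in DMSO are pinned in and left 17 h at 37C. LiveBLAzer B/G substrate is then added for 1 h at room temperature before fluorescence is measured.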

Inconclusive results are not listed. Activity calls are given as the source filed them. Unless noted, the call rests on the fitted dose curve; in most records, active means well fitted curve in the direction sought with a large enough effect in the repeat runs; inconclusive means weak or mixed curves; inactive means no such curve, though single readings can be large; an effect the other way counts as inactive or inconclusive.

Sequence of Peroxisome proliferator-activated receptor gamma (Homo sapiens) (P37231 whole entry, looked up): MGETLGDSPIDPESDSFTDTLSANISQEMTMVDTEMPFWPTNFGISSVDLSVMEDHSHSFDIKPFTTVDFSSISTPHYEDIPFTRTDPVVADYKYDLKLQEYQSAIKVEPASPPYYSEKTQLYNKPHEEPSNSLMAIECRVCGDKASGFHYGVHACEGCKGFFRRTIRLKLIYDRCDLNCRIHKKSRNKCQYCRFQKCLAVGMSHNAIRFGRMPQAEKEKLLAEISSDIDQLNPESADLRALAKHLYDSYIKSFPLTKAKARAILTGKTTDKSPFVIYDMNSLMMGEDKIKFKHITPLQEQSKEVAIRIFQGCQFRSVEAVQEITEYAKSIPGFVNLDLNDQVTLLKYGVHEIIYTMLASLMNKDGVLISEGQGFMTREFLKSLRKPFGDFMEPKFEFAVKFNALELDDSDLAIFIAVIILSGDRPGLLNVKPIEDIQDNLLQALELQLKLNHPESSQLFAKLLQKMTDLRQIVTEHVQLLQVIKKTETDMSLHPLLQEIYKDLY
Sequence of Vitamin D3 receptor (Homo sapiens) (P11473 whole entry, looked up): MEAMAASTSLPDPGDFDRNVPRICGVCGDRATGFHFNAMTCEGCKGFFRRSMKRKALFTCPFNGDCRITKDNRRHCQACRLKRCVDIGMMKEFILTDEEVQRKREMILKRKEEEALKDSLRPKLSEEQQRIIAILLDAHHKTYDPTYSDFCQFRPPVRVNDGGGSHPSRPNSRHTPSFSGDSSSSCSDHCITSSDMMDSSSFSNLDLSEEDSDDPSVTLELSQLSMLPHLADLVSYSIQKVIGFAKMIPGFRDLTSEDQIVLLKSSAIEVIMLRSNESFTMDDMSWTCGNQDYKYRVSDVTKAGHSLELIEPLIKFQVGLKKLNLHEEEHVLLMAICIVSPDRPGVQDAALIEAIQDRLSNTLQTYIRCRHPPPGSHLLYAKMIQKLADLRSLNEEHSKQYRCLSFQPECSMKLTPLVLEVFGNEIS

Consider `O=C(N[C@H]1CN2CCC1CC2)c1cc2ccoc2cn1`, for which the Potency entry in experiment [1], in [3], in experiment [4], in experiment [5], in [6] and in experiment [8] was “inactive” throughout. The Potency entry in [11] was “inactive”. Besides, the molecule was called inactive in [2], in experiment [7], in [9], in experiment [10] and in experiment [12].

On to `CCN(CC)C(=O)[C@@H]1C=C2c3cccc4[nH]cc(c34)C[C@H]2N(C)C1`, for which the Potency result in experiment [1], in experiment [4], in experiment [5], in experiment [6], in [8] and in [11] was “inactive” in each case. Moreover, the result in [2], in [7], in [9], in experiment [13] and in experiment [12] was inactive.

For the molecule `CC(=O)[C@H]1CC[C@H]2[C@@H]3CC[C@H]4C[C@H](O)CC[C@]4(C)[C@H]3C(=O)C[C@]12C`, the Potency result in [1], in experiment [3], in [4], in experiment [5], in experiment [6] and in [8] was “inactive” in each case. Also, the Potency result in [15] and in experiment [11] was “inactive” throughout. For the same molecule, the outcome in experiment [2], in experiment [7], in [9], in [10], in [14] and in [13] was inactive. Also, the result in experiment [12] and in [16] was inactive.

Turning to `CN/C(=N\[N+](=O)[O-])NCC1CCOC1` (centres undefined), the Potency entry in experiment [1], in [4], in experiment [17], in experiment [5], in [6] and in experiment [8] was “inactive” throughout. For the same molecule, the Potency result in experiment [15] and in [11] was “inactive” each time. Further, the call in experiment [2], in [7], in experiment [10], in [12], in [16] and in experiment [18] was inactive.

With `Cc1coc2c1CCC(C)C2` (centres undefined), the Potency result in experiment [1], in experiment [4], in experiment [6], in [8] and in experiment [11] was “inactive” throughout. Further, the call in experiment [2], in [7], in experiment [10], in [14], in experiment [12] and in experiment [16] was inactive.

As to `O=C(O)c1ccc2[nH]cc(CCCCN3CC=C(c4ccccc4)CC3)c2c1`, the Potency entry in [1], in experiment [4], in [5], in [6], in experiment [8] and in experiment [11] was “inactive” throughout. For the same molecule, the outcome in experiment [2], in experiment [19], in experiment [10], in experiment [14], in experiment [12] and in experiment [16] was inactive. For the same molecule, the call in experiment [18] was inactive.

In the case of `C[N+](C)=CCl`, the Potency entry in [1], in [3], in experiment [4], in experiment [5], in experiment [6] and in experiment [8] was “inactive” throughout. The Potency result in [11] was “inactive”. The outcome in experiment [2], in [7], in experiment [10], in experiment [12], in experiment [16] and in [18] was inactive.

In the case of `CCOP(=S)(OCC)Oc1cc(-c2ccccc2)on1`, the Potency entry in [1], in experiment [3], in experiment [17], in [5], in experiment [6] and in experiment [8] was “inactive” throughout. Besides, the Potency result in [15] and in experiment [11] was “inactive” in each case. The outcome in experiment [2], in [7], in experiment [9], in experiment [10], in [12] and in experiment [16] was inactive.

Regarding `O=c1oc2ccccc2c(O)c1C1CCCc2ccccc21` (centres undefined), the Potency result in [1], in [4], in [5], in experiment [6], in [8] and in experiment [11] was “inactive” each time. Besides, the call in experiment [2], in experiment [7], in experiment [9], in [10], in [14] and in experiment [12] was inactive. Besides, the molecule was called inactive in experiment [16] and in [18]. The Potency in experiment [3] is 30.9 µM (active).
